Test results from PubChem BioAssay (Tox21).
Records with an inconclusive call do not appear. Active and inactive are the calls of the source. Unless noted, calls follow the shape of the dose curve; as a rule, active = well fitted curve in the direction sought with a large enough effect in the repeat runs; inconclusive = weak or mixed curves; inactive = no such curve, though single readings can be large; an effect the other way counts as inactive or inconclusive.

Key:
[1] = target: Estrogen receptor beta (Homo sapiens) (UniProt Q92731); test: qHTS assay to identify small molecule antagonists of the estrogen receptor beta (ER-beta) signaling pathway (AID 1259378; active = well fitted inhibition curve with a large enough effect in the signal ratio in the repeat runs, not every such curve was filed as active; the % refers to the signal ratio; also: potency is read from the fitted curve at half-maximal effect)
Method in brief: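 Antagonist mode: compounds added to beta-lactamase reporter HEK293T ER-beta-UAS cells stimulated with E2 (1nM final), 16 hr at 37C. LiveBLAzer B/G FRET substrate, 2 hours room temperature, fluorescence read-out.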

[2] = qHTS assay to identify small molecule agonists of the androgen receptor (AR) signaling pathway in the presence of an antagonist - cell viability counter screen (AID 1259379); also: nearly all actives have a fitted effect of over 25% in size; also: potency is read from the fitted curve at half-maximal effect;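 as to activity change, negative = cytotoxicity: MDA-kb2 human breast cancer cells carrying an MMTV luciferase reporter; series mostly up to about 92 µM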
Method in brief: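 Cytotoxicity is assessed by CellTiter-Fluor in MDA-kb2 cells carrying an MMTV-driven luciferase reporter. Cells receive 3.0uM nilutamide plus compounds at 15 concentrations and incubate 16 hr at 37C without CO2 before fluorescence reading.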

[3] = qHTS assay to identify small molecule antagonists of the estrogen receptor beta (ER-beta) signaling pathway - cell viability counter screen (AID 1259382); also: nearly all actives have a fitted effect of over 55% in size; also: potency is read from the fitted curve at half-maximal effect;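 as to activity change, negative = cytotoxicity: HEK293T cells carrying ER-beta-UAS-bla reporter stimulated with estradiol; series mostly up to about 92 µM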
Method in brief: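 Cytotoxicity counter screen multiplexed with the beta-lactamase antagonist assay: GripTite HEK293T ER-beta-bla cells were treated 16 hr with test chemicals in the presence of 1nM 17-beta-estradiol, and viability was measured by CellTiter-Glo.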

[4] = qHTS assay to identify small molecule agonists or antagonists of the thyroid stimulating hormone receptor (TSHR) signaling pathway - wild type cell line counter screen (AID 1259384; calls by dose curve)
Method in brief: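 Counter screen in untransfected Hek293: compounds (15-point titration, triplicate) plus phosphodiesterase inhibitor Ro20-1724 added after 18 h plating; 30 min RT. Intracellular cAMP via competitive d2/cryptate immunoassay, 1 h incubation.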

[5] = target: Thyrotropin receptor (Homo sapiens) (UniProt P16473); test: qHTS assay to identify small molecule antagonists of the thyroid stimulating hormone receptor (TSHR) signaling pathway (AID 1259385; calls by dose curve; also: nearly all actives have a fitted effect of over 20% in size; also: potency is read from the fitted curve at half-maximal effect)
Method in brief: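 Antagonist mode: compound-treated TSHR-expressing HEK293 cells were stimulated with 1.5 ng/mL TSH (final) in presence of Ro20-1724 for 30 min at RT. HTRF cAMP detection after 1 h; each compound tested at 15 concentrations, triplicate.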

[6] = qHTS assay to identify small molecule agonists of the estrogen receptor alpha (ER-alpha) signaling pathway in the presence of an antagonist - cell viability counter screen (AID 1259386);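 also: cells exposed to compounds for 22 h at 37 °C before the viability read; nearly all actives have a fitted effect of over 30% in size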; also: potency is read from the fitted curve at half-maximal effect; as to activity change, negative = cytotoxicity: series mostly up to about 92 µM
Method in brief: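 Cytotoxicity was measured in parallel with the ERE-luciferase agonist screen, in the same wells. The cells were VM7Luc4E2, which endogenously express ER-alpha, and treatment was with compounds plus 10.0nM ICI-182,780 for 22hr.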

[7] = target: Progesterone receptor (Homo sapiens) (UniProt P06401); test: qHTS assay to identify small molecule agonists of the progesterone receptor (PR) signaling pathway (AID 1346784; calls by dose curve; also: nearly all actives have a fitted effect of over 30% in size)
Method in brief: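 HEK 293T PR-UAS-bla reporter cells, 2% charcoal-stripped FBS; 6 hr settle at 37C/5% CO2, compound (DMSO) 16 hr, LiveBLAzer B/G FRET substrate 2 hr RT, fluorescence intensity read.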

[8] = target: Progesterone receptor (Homo sapiens) (UniProt P06401); test: qHTS assay to identify small molecule antagonists of the progesterone receptor (PR) signaling pathway (AID 1346795; active = well fitted inhibition curve with a large enough effect in the signal ratio in the repeat runs, not every such curve was filed as active; the % refers to the signal ratio; also: potency is read from the fitted curve at half-maximal effect)
Method in brief: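 Beta-lactamase reporter, HEK293T PR-UAS-bla line; 2% charcoal-stripped FBS; 6 hr pre-incubation, 37C/5% CO2. Compound + R5020 1 nM final, 16 hr. LiveBLAzer B/G FRET substrate, 2 hr RT; fluorescence intensity read.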

[9] = qHTS assay to identify small molecule antagonists of the progesterone receptor (PR) signaling pathway - cell viability counter screen (AID 1346798); also: nearly all actives have a fitted effect of over 50% in size; also: potency is read from the fitted curve at half-maximal effect; as to activity change, negative = cytotoxicity: series mostly up to about 92 µM
Method in brief: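 Luminescence readout (CellTiter-Glo, 30 min, RT) of viability in PR-UAS-bla HEK293T cells exposed to compound and R5020 agonist for 16 hr at 37C, 5% CO2; run in the same wells as the beta-lactamase reporter read.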

[10] = qHTS assay to identify small molecule agonists of the progesterone receptor (PR) signaling pathway - cell viability counter screen (AID 1346799; calls by dose curve; also: nearly all actives have a fitted effect of over 45% in size; also: potency is read from the fitted curve at half-maximal effect)
Method in brief: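 HEK293T PR-UAS-bla, 3,000 cells/well, 2% charcoal-stripped FBS; 6 h settle, compound 16 h at 37C/5% CO2; LiveBLAzer 2 h RT, then CellTiter-Glo 30 min RT, luminescence read.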

[11] = qHTS assay to identify small molecule antagonists of the TGF-beta/Smad signaling pathway - cell viability counter screen (AID 1346824); also: nearly all actives have a fitted effect of over 50% in size
Method in brief: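 Cytotoxicity counter-screen run in the same wells as the beta-lactamase Smad reporter read: CellTiter-Glo luminescence after 30 min at room temperature. HEK 293T SBE-bla cells had 5 hr compound exposure at 37 C with TGF-beta1 (0.25 ng/mL stock).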

[12] = qHTS assay to identify small molecule agonists of the TGF-beta/Smad signaling pathway - cell viability counter screen (AID 1346829); also: top concentration of the series differs between compounds; nearly all actives have a fitted effect of over 45% in size
Method in brief: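 After overnight seating at 37 C and 5% CO2, reporter cells got compounds for 5 hr and FRET substrate for 2 hr; cell viability then came from CellTiter-Glo luminescence.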

[13] = qHTS assay to identify small molecule agonists of the TGF-beta/Smad signaling pathway (AID 1346859; active = well fitted activation curve with a large enough effect in the signal ratio in the repeat runs, not every such curve was filed as active; the % refers to the signal ratio; also: series mostly up to about 77 µM)
Method in brief: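 Read-out: fluorescence at 460 and 530 nm (405 nm excitation) after a 2 hr room-temperature incubation with beta-lactamase FRET substrate. SBE-bla HEK 293T cells had been treated with test compounds for 5 hr at 37 C.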

[14] = target: Thyrotropin-releasing hormone receptor (Homo sapiens) (UniProt P34981); test: qHTS assay to identify small molecule antagonists of the thyrotropin-releasing hormone receptor (TRHR) signaling pathway (AID 1346877; active = well fitted inhibition curve with a large enough effect in the repeat runs, not every such curve was filed as active; also: series mostly up to about 51 µM)
Method in brief: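 Antagonism is measured as suppression of the calcium response to 1 nM TRH in TRHR-HEK293 cells that have been dye-loaded for 2 h at 37 °C after overnight plating. Each compound is tested at 15 concentrations in triplicate.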

[15] = target: Thyrotropin-releasing hormone receptor (Homo sapiens) (UniProt P34981); test: qHTS assay to identify small molecule agonists of the thyrotropin-releasing hormone receptor (TRHR) signaling pathway (AID 1346891; calls by dose curve;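 also: HEK293 cells expressing TRHR with calcium dye readout; series mostly up to about 58 µM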)
Method in brief: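 HEK293/TRHR cells, 1500 per well, 18 h 37 °C; Ca dye 2 h 37 °C; pin-tool compound addition (agonist mode); kinetic fluorescence 3 min, 1 s reads; 15 concentrations, triplicate.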

[16] = Human pregnane X receptor (PXR) small molecule agonists, qHTS cell viability counter screen (AID 1346977); also: nearly all actives have a fitted effect of over 50% in size; also: potency is read from the fitted curve at half-maximal effect
Method in brief: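 Fluorescence read-out (CellTiter-Fluor) of viability in PXR-Luc HepG2 cells, multiplexed with the luciferase agonist read. Compounds in DMSO added after 5hr plating; 24hr total exposure at 37C, 5% CO2.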

[17] = Caspase-3/7 induction in HepG2 cells by small molecules, qHTS assay (AID 1346978); also: nearly all actives have a fitted effect of over 15% in size; also: potency is read from the fitted curve at half-maximal effect
Method in brief: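 Caspase-3/7 induction was measured by Caspase-Glo 3/7 luminescence (30 min, room temperature) after a 17 hr compound exposure of wild-type HepG2 cells seeded at 2,000 per well and pre-incubated 5 hr.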

[18] = qHTS assay to identify small molecule agonists of the estrogen receptor beta (ER-beta) signaling pathway - cell viability counter screen (AID 1259380); also: nearly all actives have a fitted effect of over 30% in size; also: potency is read from the fitted curve at half-maximal effect
Method in brief: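 Cytotoxicity is measured in parallel with the reporter screen: after 16 hr compound exposure at 37C and a 2 hr LiveBLAzer step, CellTiter-Glo is added to the same ER-beta-UAS-bla HEK293T wells and luminescence read after 30 min.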

[19] = target: Androgen receptor (Homo sapiens) (UniProt P10275); test: qHTS assay to identify small molecule agonists of the androgen receptor (AR) signaling pathway in the presence of an antagonist (AID 1259381; calls by dose curve; also: nearly all actives have a fitted effect of over 15% in size)
Method in brief: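 Agonist-mode confirmation screen: human MDA-kb2 cells stably expressing luciferase under an MMTV promoter bearing AR and GR response elements, co-treated with 3.0uM nilutamide (final). Luminescence measured after 16hr compound incubation.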

[20] = target: Estrogen receptor (Homo sapiens) (UniProt P03372); test: qHTS assay to identify small molecule agonists of the estrogen receptor alpha (ER-alpha) signaling pathway in the presence of an antagonist (AID 1259383; calls by dose curve; also: top concentration of the series differs between compounds; nearly all actives have a fitted effect of over 15% in size)
Method in brief: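 Agonist-mode confirmation in the presence of the ER antagonist ICI-182,780 at 10.0nM final. Breast-derived VM7Luc4E2 reporter cells were exposed to compounds for 22hr, and ERE-driven luciferase was quantified by luminescence.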
% is scaled to controls: 0 for no effect and ±100 for the full control effect.

Chain of Androgen receptor (Homo sapiens) (P10275 whole entry, looked up): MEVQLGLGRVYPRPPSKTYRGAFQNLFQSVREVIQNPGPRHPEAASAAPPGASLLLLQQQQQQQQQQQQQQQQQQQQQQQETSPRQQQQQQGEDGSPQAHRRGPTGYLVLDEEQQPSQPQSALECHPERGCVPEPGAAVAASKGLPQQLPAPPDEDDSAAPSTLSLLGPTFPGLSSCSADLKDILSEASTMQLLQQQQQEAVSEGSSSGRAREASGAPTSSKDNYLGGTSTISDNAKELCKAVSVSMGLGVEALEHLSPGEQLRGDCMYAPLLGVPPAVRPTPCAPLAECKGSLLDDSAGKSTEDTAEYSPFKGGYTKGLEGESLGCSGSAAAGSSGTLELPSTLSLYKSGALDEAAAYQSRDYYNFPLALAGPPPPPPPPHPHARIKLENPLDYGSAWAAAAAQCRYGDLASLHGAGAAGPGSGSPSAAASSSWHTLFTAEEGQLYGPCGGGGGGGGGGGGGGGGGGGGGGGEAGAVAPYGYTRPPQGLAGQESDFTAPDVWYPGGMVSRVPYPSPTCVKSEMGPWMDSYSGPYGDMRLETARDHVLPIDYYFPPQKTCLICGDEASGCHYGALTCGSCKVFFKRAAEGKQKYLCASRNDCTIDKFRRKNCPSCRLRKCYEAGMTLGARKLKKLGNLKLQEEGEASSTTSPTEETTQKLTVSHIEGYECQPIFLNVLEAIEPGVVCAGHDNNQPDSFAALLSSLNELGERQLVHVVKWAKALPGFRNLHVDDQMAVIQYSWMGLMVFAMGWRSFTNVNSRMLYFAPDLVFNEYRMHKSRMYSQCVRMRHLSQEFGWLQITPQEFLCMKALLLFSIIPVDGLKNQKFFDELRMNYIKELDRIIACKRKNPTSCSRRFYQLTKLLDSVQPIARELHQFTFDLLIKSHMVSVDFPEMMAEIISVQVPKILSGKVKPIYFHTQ
Chain of Estrogen receptor (Homo sapiens) (P03372 whole entry, looked up): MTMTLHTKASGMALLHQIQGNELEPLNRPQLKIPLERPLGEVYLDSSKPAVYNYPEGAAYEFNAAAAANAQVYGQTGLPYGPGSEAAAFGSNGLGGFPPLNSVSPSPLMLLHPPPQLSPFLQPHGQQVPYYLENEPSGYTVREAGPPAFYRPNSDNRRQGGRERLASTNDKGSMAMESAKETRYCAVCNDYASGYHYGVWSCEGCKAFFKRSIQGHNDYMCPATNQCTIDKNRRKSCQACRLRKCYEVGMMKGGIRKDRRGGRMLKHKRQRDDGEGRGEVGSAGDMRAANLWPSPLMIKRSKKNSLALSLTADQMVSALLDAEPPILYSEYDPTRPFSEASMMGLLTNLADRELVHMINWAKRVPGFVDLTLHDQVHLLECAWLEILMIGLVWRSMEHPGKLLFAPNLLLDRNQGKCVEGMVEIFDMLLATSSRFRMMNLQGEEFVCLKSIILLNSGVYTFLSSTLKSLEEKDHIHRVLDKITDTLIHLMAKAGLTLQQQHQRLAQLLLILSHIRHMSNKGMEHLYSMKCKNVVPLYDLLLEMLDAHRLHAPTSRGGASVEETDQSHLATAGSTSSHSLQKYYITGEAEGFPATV
Chain of Estrogen receptor beta (Homo sapiens) (Q92731 whole entry, looked up): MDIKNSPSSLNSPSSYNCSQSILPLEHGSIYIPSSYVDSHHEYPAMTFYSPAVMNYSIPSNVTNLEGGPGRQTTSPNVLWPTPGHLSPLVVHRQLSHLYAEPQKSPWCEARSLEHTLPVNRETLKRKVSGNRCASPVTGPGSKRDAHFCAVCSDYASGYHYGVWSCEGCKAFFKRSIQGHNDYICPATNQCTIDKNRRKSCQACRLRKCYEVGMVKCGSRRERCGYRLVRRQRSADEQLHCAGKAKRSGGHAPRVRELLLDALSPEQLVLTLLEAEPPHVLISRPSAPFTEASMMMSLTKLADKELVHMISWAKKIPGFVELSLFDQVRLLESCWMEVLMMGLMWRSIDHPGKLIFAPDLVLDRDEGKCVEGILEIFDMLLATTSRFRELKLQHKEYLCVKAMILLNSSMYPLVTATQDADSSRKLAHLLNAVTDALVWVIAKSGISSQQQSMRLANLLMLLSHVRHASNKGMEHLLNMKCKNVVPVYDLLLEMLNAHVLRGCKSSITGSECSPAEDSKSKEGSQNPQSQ
Chain of Thyrotropin-releasing hormone receptor (Homo sapiens) (P34981 whole entry, looked up): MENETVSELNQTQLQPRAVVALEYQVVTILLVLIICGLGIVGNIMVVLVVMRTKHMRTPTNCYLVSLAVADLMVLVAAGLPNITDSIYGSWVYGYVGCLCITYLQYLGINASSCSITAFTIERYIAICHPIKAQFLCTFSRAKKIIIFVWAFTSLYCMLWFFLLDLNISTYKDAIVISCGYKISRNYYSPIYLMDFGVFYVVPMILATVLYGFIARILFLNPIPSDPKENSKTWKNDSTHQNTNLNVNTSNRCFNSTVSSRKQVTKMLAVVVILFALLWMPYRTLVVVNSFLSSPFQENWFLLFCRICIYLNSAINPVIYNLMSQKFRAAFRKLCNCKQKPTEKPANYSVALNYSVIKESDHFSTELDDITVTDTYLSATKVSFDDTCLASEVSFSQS
Chain of Progesterone receptor (Homo sapiens) (P06401 whole entry, looked up): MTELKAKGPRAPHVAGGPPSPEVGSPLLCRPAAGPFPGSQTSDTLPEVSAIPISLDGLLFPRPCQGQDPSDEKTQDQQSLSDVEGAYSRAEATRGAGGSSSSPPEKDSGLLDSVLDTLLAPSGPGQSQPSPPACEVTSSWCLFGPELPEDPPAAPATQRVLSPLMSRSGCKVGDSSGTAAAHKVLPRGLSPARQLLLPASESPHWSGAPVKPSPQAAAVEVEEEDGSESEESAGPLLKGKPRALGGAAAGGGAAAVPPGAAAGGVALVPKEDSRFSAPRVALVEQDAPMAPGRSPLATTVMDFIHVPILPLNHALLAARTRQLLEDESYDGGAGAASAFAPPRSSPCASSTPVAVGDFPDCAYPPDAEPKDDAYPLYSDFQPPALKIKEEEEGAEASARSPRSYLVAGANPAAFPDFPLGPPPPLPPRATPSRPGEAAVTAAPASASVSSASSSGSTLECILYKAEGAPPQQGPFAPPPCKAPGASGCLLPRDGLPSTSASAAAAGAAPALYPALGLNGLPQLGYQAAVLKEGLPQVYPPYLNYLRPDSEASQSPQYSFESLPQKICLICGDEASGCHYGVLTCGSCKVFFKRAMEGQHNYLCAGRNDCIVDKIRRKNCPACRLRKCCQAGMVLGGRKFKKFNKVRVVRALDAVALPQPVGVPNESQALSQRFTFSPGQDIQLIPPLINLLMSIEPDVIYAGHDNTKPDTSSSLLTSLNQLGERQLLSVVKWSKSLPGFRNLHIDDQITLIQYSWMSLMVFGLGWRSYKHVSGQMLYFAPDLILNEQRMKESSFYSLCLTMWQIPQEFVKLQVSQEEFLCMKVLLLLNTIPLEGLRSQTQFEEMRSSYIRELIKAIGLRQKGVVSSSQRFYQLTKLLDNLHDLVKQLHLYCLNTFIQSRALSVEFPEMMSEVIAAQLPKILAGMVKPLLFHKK
Chain of Thyrotropin receptor (Homo sapiens) (P16473 whole entry, looked up): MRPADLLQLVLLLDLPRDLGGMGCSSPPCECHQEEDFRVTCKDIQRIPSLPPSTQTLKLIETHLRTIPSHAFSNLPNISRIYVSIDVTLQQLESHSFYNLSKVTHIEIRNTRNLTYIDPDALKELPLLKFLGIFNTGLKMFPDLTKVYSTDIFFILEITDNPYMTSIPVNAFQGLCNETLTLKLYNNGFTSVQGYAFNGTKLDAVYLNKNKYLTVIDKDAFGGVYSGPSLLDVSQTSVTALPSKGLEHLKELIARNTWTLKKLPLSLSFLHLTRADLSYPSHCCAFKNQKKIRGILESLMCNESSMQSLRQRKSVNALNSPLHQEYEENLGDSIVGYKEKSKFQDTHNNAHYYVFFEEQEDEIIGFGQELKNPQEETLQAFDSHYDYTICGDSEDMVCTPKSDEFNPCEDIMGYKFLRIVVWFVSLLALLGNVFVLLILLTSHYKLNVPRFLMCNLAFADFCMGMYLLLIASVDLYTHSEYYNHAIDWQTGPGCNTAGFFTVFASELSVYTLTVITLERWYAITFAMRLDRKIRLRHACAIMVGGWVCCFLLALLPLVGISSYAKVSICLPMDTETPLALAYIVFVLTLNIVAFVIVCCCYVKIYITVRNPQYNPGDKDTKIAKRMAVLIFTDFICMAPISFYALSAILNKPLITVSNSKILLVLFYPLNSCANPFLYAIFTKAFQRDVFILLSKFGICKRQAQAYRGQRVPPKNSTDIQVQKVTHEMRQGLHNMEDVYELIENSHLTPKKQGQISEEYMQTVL

CO[C@H]1C=CO[C@@]2(C)Oc3c(C)c(O)c4c(O)c(cc(O)c4c3C2=O)NC(=O)/C(C)=C\C=C/[C@H](C)[C@H](O)[C@@H](C)[C@@H](O)[C@@H](C)[C@H](OC(C)=O)[C@@H]1C
inactive: outcome [4] | Potency [5] | outcome [7] | Potency [8] | Potency [9] | Potency [10] | Potency [11] | Potency [12] | Potency [13] | Potency [14] | Potency [15] | Potency [17]
active: Potency [1] 43.6 µM | Potency [2] 48.9 µM | Potency [3] 69.1 µM | Potency [6] 38.8 µM | Potency [16] 48.9 µM

CCCCCCC(C)Nc1ccc(Nc2ccccc2)cc1 (configuration not stated)
active: Potency [1] 48.6 µM | Potency [8] 48.6 µM
inactive: Potency [2] | Potency [11] | Potency [12] | Potency [13] | Potency [14] | Potency [15] | Potency [17]

CO[Si](CCC1CCC2OC2C1)(OC)OC (configuration not stated)
inactive: Potency [2] | Potency [18] | Potency [19] | Potency [3] | Potency [20] | outcome [4] | Potency [5] | Potency [6] | outcome [7] | Potency [8] | Potency [9] | Potency [10] | Potency [11] | Potency [12] | Potency [13] | Potency [14] | Potency [15] | Potency [16] | Potency [17]

CCc1ccc(C)nc1
inactive: Potency [1] | Potency [2] | Potency [3] | Potency [20] | outcome [4] | outcome [7] | Potency [9] | Potency [10] | Potency [11] | Potency [12] | Potency [13] | Potency [16] | Potency [17]

C=C1C(C)(C)[C@@]2(Cl)C(Cl)[C@]1(Cl)C(Cl)(Cl)C2(Cl)Cl (some centres not stated)
inactive: outcome [4] | Potency [5] | Potency [11] | Potency [12] | Potency [13] | Potency [17]
active: Potency [1] 30.1 µM | Potency [9] 67.3 µM

CCCCCCCCCC(=O)N(C)C
inactive: Potency [1] | Potency [2] | Potency [3] | outcome [4] | Potency [5] | outcome [7] | Potency [8] | Potency [10] | Potency [11] | Potency [12] | Potency [13] | Potency [15] | Potency [16] | Potency [17]

O=C1Nc2ccc(Cl)cc2[C@@](C#CC2CC2)(C(F)(F)F)O1
inactive: Potency [2] | Potency [20] | outcome [4] | Potency [5] | Potency [6] | Potency [10] | Potency [12] | Potency [13] | Potency [14] | Potency [15]
active: Potency [1] 23.7 µM | Potency [8] 7.5 µM

Cc1c(C)n(Cc2ccccc2)c2ccc(C(=O)OCCN(C)C)cc12
inactive: outcome [4] | Potency [5] | Potency [6] | outcome [7] | Potency [9] | Potency [10] | Potency [11] | Potency [12] | Potency [13] | Potency [14]
active: Potency [1] 23.7 µM | Potency [8] 26.6 µM

c1cc[nH]c1
inactive: Potency [2] | Potency [18] | Potency [19] | Potency [3] | Potency [20] | outcome [4] | Potency [5] | Potency [6] | outcome [7] | Potency [8] | Potency [9] | Potency [10] | Potency [11] | Potency [12] | Potency [13] | Potency [15] | Potency [16] | Potency [17]

OCCCc1cccnc1
inactive: Potency [2] | Potency [18] | Potency [19] | Potency [3] | Potency [20] | outcome [4] | Potency [5] | Potency [6] | outcome [7] | Potency [8] | Potency [9] | Potency [10] | Potency [11] | Potency [12] | Potency [13] | Potency [14] | Potency [15] | Potency [17]

CCCCCCCCC(C)=O
inactive: Potency [2] | Potency [18] | Potency [19] | Potency [3] | Potency [20] | outcome [4] | Potency [5] | Potency [6] | outcome [7] | Potency [8] | Potency [9] | Potency [10] | Potency [11] | Potency [12] | Potency [13] | Potency [14] | Potency [15] | Potency [16] | Potency [17]

Cc1cc(Nc2ccc(O)cc2)ccc1N
active: Potency [2] 24.2 µM | Potency [6] 30.5 µM | Potency [16] 30.5 µM
inactive: Potency [1] | Potency [3] | outcome [7] | Potency [9] | Potency [11] | Potency [12] | Potency [13] | Potency [17]

C=CC(=O)OCCC#N
inactive: Potency [1] | Potency [2] | Potency [3] | outcome [4] | Potency [5] | Potency [6] | outcome [7] | Potency [8] | Potency [9] | Potency [10] | Potency [11] | Potency [12] | Potency [13] | Potency [14] | Potency [15] | Potency [16] | Potency [17]

CCN(CC)CCOc1ccc(C(O)(Cc2ccc(Cl)cc2)c2ccc(C)cc2)cc1 (configuration not stated)
inactive: Potency [20] | outcome [4] | outcome [7] | Potency [13] | Potency [14] | Potency [15]
active: Potency [1] 10.6 µM | Potency [18] 26.6 µM | Potency [3] 29.8 µM | Potency [5] 29.8 µM | Potency [9] 26.6 µM | Potency [10] 23.7 µM | Potency [16] 26.6 µM | Potency [17] 33.5 µM

S=C(SSSSSSC(=S)N1CCCCC1)N1CCCCC1
inactive: activity change, negative = cytotoxicity [2] -6.95% [at 19 µM] | activation [20] 7.24% [at 19 µM] | activation [7] 0.512% [at 19 µM] | viability change, negative = cytotoxic [11] 17.4% [at 15.8 µM] | activity change, negative = cytotoxicity [12] -0.13% [at 15.8 µM] | activation [13] 10.4% [at 15.8 µM] | activity, negative = inhibition [14] -6.79% [at 10.5 µM] | activation [15] 4.08% [at 11.8 µM] | activity change, negative = cytotoxicity [16] 0.702% [at 19 µM] | caspase activation [17] 0.0321% [at 19 µM]
active: Potency [1] 13.4 µM | Potency [8] 13.4 µM

CSc1c(Cl)c(Cl)c(Cl)c(Cl)c1Cl
inactive: Potency [1] | Potency [2] | Potency [3] | outcome [4] | Potency [6] | outcome [7] | Potency [8] | Potency [9] | Potency [12] | Potency [13] | Potency [14] | Potency [15] | Potency [16] | Potency [17]
